# PMC4336329 (PLoS ONE, 2015)
# The whole screen tested about 310,000 compounds, of which about 14,000 (4.5%) showed an effect of 50% or more. Effects have a minus sign here. Only a selection was taken, and strong results are over-represented in it overall.
# Molecular target: human ether-à-go-go-related gene (hERG) potassium channel (human, UniProt Q12809)
# Test: primary screen, population patch clamp on CHO cells stably expressing hERG; higher = less effect of the substance
# 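Further: peak tail current of the secondary pulse compared with the same well before compound.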
# human ether-à-go-go-related gene (hERG) potassium channel, sequence (Q12809 whole entry, looked up): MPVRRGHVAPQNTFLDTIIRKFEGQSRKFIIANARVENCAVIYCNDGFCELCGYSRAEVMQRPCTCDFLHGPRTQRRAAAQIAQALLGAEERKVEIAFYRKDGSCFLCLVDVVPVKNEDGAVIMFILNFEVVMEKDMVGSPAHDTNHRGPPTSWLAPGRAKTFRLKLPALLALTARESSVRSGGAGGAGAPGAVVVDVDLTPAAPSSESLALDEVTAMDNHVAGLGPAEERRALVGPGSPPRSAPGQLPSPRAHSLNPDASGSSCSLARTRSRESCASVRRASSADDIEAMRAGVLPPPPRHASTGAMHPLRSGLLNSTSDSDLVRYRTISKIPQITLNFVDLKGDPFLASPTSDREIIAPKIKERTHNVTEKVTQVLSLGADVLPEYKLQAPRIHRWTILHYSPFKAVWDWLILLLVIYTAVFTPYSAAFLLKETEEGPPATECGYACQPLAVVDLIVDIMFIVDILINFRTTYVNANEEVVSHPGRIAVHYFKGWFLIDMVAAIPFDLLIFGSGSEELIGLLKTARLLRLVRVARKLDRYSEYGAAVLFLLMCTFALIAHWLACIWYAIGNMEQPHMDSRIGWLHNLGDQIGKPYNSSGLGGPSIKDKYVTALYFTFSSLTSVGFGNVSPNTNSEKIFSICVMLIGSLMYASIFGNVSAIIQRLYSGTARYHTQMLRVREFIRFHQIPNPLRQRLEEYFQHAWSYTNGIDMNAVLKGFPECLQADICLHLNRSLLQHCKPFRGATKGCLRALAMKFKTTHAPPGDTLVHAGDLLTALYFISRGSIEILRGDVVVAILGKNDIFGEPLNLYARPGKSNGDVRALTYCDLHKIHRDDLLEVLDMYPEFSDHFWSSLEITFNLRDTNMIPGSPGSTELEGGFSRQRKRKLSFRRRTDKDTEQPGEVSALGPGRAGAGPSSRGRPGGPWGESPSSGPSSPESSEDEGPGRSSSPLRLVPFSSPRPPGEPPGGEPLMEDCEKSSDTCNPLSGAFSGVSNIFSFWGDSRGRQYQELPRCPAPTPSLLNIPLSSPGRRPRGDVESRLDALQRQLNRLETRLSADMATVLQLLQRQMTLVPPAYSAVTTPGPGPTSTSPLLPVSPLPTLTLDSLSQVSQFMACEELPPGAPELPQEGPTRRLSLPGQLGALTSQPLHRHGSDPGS
row,Structure (SMILES),"hERG current change (%, negative = inhibition) at 10uM [%]"
1,Cc1nn(C)c(Cl)c1CN1CCCC(CCC(=O)NCc2ccccc2F)C1 (stereo not drawn),-27
2,CC(=O)N/C(=C\c1cccc([N+](=O)[O-])c1)C(=O)NC(C)C,2.75
3,COc1ccc(C)cc1NC(=O)C1CCCN(S(=O)(=O)c2ccc3c(c2)CCCN3C(C)=O)C1 (stereo not drawn),-2.38
4,COc1ccc(-c2noc(N3CCC(C(=O)Nc4ccccc4Cl)CC3)n2)cc1,10.8
5,O=C(CN1CCCCCCC1)Nc1ccc(Cl)cc1Cl,35.9
6,CC(C)C(NS(=O)(=O)c1cccs1)C(=O)NCc1ccccc1Cl (stereo not drawn),0.166
7,Cc1ccc(CNC(=O)CCC2CCCN(Cc3c(C)nn(C(C)C)c3C)C2)o1 (stereo not drawn),-16.6
8,CSc1cccc(NC(=S)N2CCC(N(C)C(C)C)CC2)c1,-16.2
9,COc1ccc(C2=NN(c3ccccc3)C(c3cn(CCC(=O)O)nc3-c3ccccc3)C2)cc1 (stereo not drawn),1.09
10,CNC(=O)COC(=O)CCC(=O)c1ccc(Cl)cc1,7.45
11,Cc1cc(C)c(NC(=O)c2cccc3c2C(=O)N(C2CCCCC2)C3)c(C)c1,-11
12,Cc1ccc(C(=O)NC(=S)Nc2cc(C(F)(F)F)ccc2Cl)cc1,20.3
13,CC1CCCN(CC(=O)N2c3ccccc3Sc3ccccc32)C1 (stereo not drawn),1.98
14,CCOc1ccccc1N1CC(C(=O)Nc2c(C)n(C)n(-c3ccccc3)c2=O)CC1=O (stereo not drawn),20.7
15,NC(=O)CSc1nc2ccccc2c(=O)n1CCc1ccccc1,8.93
16,CCC(NC(=S)NC1CCCCC1)c1ccc(C(C)C)cc1 (stereo not drawn),13.7
17,COc1ccc2cc3cc(C(=O)NCCN4CCc5ccccc5C4)oc3nc2c1,-63.3
18,O=C(CN1C(=O)C2CC=CCC2C1=O)N1CCN(c2ccc([N+](=O)[O-])cc2)CC1 (stereo not drawn),-71.6
19,Cc1cc(F)ccc1NC(=O)c1ccc(NS(=O)(=O)c2cc(C(C)(C)C)ccc2C)cc1,0.887
20,O=C(Nc1cccc(S(=O)(=O)N2CCCC2)c1)c1ccncc1,-46.5
21,CCC(C)n1c(=N)c(C#N)cc2c(=O)n3cccc(C)c3nc21 (stereo not drawn),-66.9
22,CCC1Oc2ccc(C)cc2N(CC(=O)NCc2cccc(OC)c2)C1=O (stereo not drawn),-8.94
23,CN(C)CCCN(C(=O)c1ccc(S(=O)(=O)N2CCCCCC2)cc1)c1nc2c(F)cc(F)cc2s1.Cl,-69.6
24,CCC(Oc1ccccc1)C(=O)Nc1nnc(S(=O)(=O)N2CCCCC2)s1 (stereo not drawn),12.8
